# Experimental data published in publication PMC5540273 (PLoS ONE, 2017).
# What was measured:
# Conditions in all cases: concentration: 1 μM,replicates: in singlicate; n = 1
# HASPIN = system: T1, HASPIN
# T1 construct: gene GSG2
# HCK = system: HCK
# HIPK1 = system: HIPK1
# HIPK2 = system: HIPK2
# HIPK3 = system: HIPK3
# HIPK4 = system: HIPK4
# HPK1 = system: HPK1
# HUNK = system: HUNK
# ICK = system: ICK
# IGF1R = system: IGF1R
# IKK-alpha = system: T2, IKK-alpha
# T2 construct: gene CHUK
# IKK-beta = system: T3, IKK-beta
# T3 construct: gene IKBKB
# IKK-epsilon = system: T4, IKK-epsilon
# T4 construct: gene IKBKE
# INSRR = system: INSRR
# INSR = system: INSR
# IRAK1 = system: IRAK1
# IRAK3 = system: IRAK3
# IRAK4 = system: IRAK4
# ITK = system: ITK
# [1] = system: JAK1(JH1domain-catalytic)
# 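Also: KINOMEscan kinase panel screen.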
SMILES,%Inh (HASPIN),%Inh (HCK),%Inh (HIPK1),%Inh (HIPK2),%Inh (HIPK3),%Inh (HIPK4),%Inh (HPK1),%Inh (HUNK),%Inh (ICK),%Inh (IGF1R),%Inh (IKK-alpha),%Inh (IKK-beta),%Inh (IKK-epsilon),%Inh (INSRR),%Inh (INSR),%Inh (IRAK1),%Inh (IRAK3),%Inh (IRAK4),%Inh (ITK),%Inh [1]
Cc1occc1-c1nc(N)c(OC[C@@H](N)Cc2c[nH]c3ccccc23)cc1-c1cc2c(C)n[nH]c2cn1 [GSK1660450],71%,14%,97.2%,99.1%,98.8%,79%,90.6%,0%,68%,0%,0%,9%,0%,0%,0%,12%,12%,1%,13%,0%
Cl.Oc1cc(-c2nc(-c3ccccc3)[nH]c2-c2ccncc2)ccc1Cl [SB-386023],26%,69%,31%,44%,6%,7%,17%,0%,22%,0%,0%,8%,0%,0%,3%,0%,0%,0%,10%,0%
Cc1ccc2c(-c3ccncc3)c(-c3ccc(F)cc3)nn2c1.Cl [GW461484],19%,0%,0%,0%,1%,0%,0%,12%,0%,16%,9%,0%,34%,0%,6%,0%,0%,0%,0%,11%
CC(C)N1C(=O)Cc2cc(Nc3ncc(C(F)(F)F)c(NCc4cccc(S(C)(=O)=O)c4)n3)ccc21,0%,0%,15%,40%,11%,3%,41%,0%,26%,29%,20%,26%,70%,15%,44%,37%,7%,9%,8%,48%
Cc1ccc(-n2nc(C(C)(C)C)cc2NC(=O)Nc2ccc(OCCN3CCOCC3)c3ccccc23)cc1 [GW839464],24%,23%,31%,0%,0%,2%,0%,3%,0%,6%,29%,0%,0%,0%,0%,0%,27%,0%,18%,0%
Cl.Cl.NC[C@H](CC1CCCCC1)NC(=O)c1cc(Br)c(-c2ccnc3[nH]ccc23)s1 [GSK1581427],68%,0%,84%,74%,94.3%,93.7%,67%,0%,24%,0%,27%,45%,0%,0%,0%,38%,0%,25%,12%,22%
CN(C)CCOc1ccc(-c2cc(-c3c[nH]nc3-c3ccccn3)ccn2)cc1 [GW835314],0%,19%,0%,0%,16%,100%,0%,0%,35%,8%,0%,0%,0%,14%,23%,9%,18%,12%,15%,0%
CCN(CC)CCCCNc1ncc2cc(-c3c(Cl)cccc3Cl)c(NC(=O)NC(C)(C)C)nc2n1,0%,97.6%,16%,7%,23%,64%,72%,10%,0%,0%,30%,5%,0%,0%,0%,16%,0%,0%,0%,0%
